Compound activity as filed in PubChem.
Most compounds without a hit are left out; they make up all but 4% or so of the library.
Peg3 prom inh-1 – inhibitors of Peg3 promoter. HeLa PEG-Prom luciferase reporter, luminescence, overnight. inhibition, % at 20 µM. 1.7% of 360,000 active;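 active means inhibition of at least 50% at 20 µM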
HIF-2a inh – inhibitors of HIF-2a. 786-0 RCC cells HIF-2a reporter, luciferase luminescence, overnight. inhibition, % at 18.8 µM. 0.72% of 360,000 active;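 active means inhibition of the luminescence signal of 40% or more relative to plate controls, in a single-dose primary screen at 18.75 µM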
CF NFkB inh – blocks PAF-induced NF-kB reporter in cystic fibrosis cells. KKLEB NF-kB-GFP reporter, GFP fluorescence overnight. inhibition, % at 5 µM. 0.86% of 360,000 active. AID 588850;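 active means at least 50% inhibition at 5 µM, scaled per plate between neutral and stimulator controls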;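 further: PAF is a Pseudomonas aeruginosa culture filtrate used as stimulus; plate controls were PAF-stimulated DMSO wells for no effect and unstimulated DMSO wells for full effect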
KKLEB tox – CF airway cell cytotoxicity counter-screen | KKLEB CF airway cells viability, ATPlite luminescence, overnight; stronger effect = lower value; cells stimulated with P. aeruginosa culture filtrate | activity change (cytotoxicity), % at 5 µM | 0.36% of 360,000 active | AID 602141;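 active means corrected activity change at or below -50% at 5 µM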
TWEAK Fn14 block – TWEAK-Fn14 signaling inhibition; TWEAK-stimulated Fn14 reporter cells, luciferase luminescence, 8 h; inhibition, % at 10 µM; 2% of 360,000 active; in the data active means inhibition above about 50%
TROY signal inh – blocks TROY-dependent signaling in reporter cells; Q293 LMP1-TROYcd NF-kB luciferase reporter, 4 h; inhibition, % at 10 µM; 0.98% of 360,000 active; AID 1347056;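 active means compounds whose plate-normalised and pattern-corrected inhibition of the luciferase reporter signal at the single screening dose is 50% or more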
Peg3 prom inh-2 – confirmation of Peg3 promoter inhibitors; shares compounds with Peg3 prom inh-1; HeLa PEG-Prom luciferase reporter, luminescence, overnight; inhibition, % at 20 µM; 84% of 1,300 active; AID 602417;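 active means at 20 µM dose, 40% or more inhibition averaged across four replicates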
CF NFkB inh conf – CF NF-kB inhibition confirmation, single concentration; shares compounds with CF NFkB inh; KKLEB CF airway cells, PAF-induced NF-kB-GFP fluorescence, overnight; inhibition, % at 5 µM; 64% of 1,300 active; AID 602472; in the data active means inhibition above about 40%;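 further: stimulus PAF is a Pseudomonas aeruginosa filtrate and not platelet activating factor; plate controls were DMSO wells with stimulus for no effect and unstimulated DMSO wells for full effect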
HIF-2a inh conf – HIF-2a inhibition, single concentration confirmation | 56% of 1,800 active | 786-0 RCC cells, HIF-2a luciferase reporter luminescence, overnight | AID 651580 | shares compounds with HIF-2a inh | inhibition, % at 18.8 µM;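 active means mean inhibition across four replicates of at least 40 percent at the single tested concentration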
HIF-1a cs – counter-screen for HIF-2a inhibitors: HIF-1a inhibition in MiaPaCa-2 cells. inhibition, % at 18.8 µM. MiaPaCa-2 HIF-1a luciferase reporter, desferoxamine, overnight. 72% of 1,800 active. shares compounds with HIF-2a inh. AID 651589;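 active means mean inhibition of the reporter signal across four replicates at the single tested dose of 50% or more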
* hit, by the source's call.

Screening O=C(Nc1ccc(N2CCOCC2)cc1)c1cnsn1 returned Peg3 prom inh-1 101*, HIF-2a inh 75*, CF NFkB inh 4, KKLEB tox -8, TWEAK Fn14 block 95*, TROY signal inh 72*, Peg3 prom inh-2 74*, HIF-2a inh conf 88* and HIF-1a cs 84*.
CCN(c1cccc(C)c1)S(=O)(=O)c1cc(CN2C(=O)c3cccnc3C2=O)ccc1OC was read as Peg3 prom inh-1 22, HIF-2a inh 7, CF NFkB inh -14, KKLEB tox 0, TWEAK Fn14 block -1 and TROY signal inh -5.
Screening Cc1ccc(S(=O)(=O)/N=C(\CCl)N2CCOCC2)cc1 returned Peg3 prom inh-1 58*, HIF-2a inh 24, CF NFkB inh 58*, KKLEB tox -14, TWEAK Fn14 block 5, TROY signal inh 12, Peg3 prom inh-2 39 and CF NFkB inh conf 70*.
Screening CSc1ccc(/C=C/C(=O)OCC(=O)N2CCN(S(=O)(=O)c3ccc(C)cc3C)CC2)cc1 returned Peg3 prom inh-1 10, HIF-2a inh 6, CF NFkB inh -3, KKLEB tox 5, TWEAK Fn14 block -25 and TROY signal inh 4.
Cc1cccc(-n2ncc3c(N(C)C4CCCCC4)ncnc32)c1 was read as Peg3 prom inh-1 75*, HIF-2a inh 66*, CF NFkB inh 9, KKLEB tox -54*, TWEAK Fn14 block 102*, TROY signal inh 88*, Peg3 prom inh-2 82*, HIF-2a inh conf 81* and HIF-1a cs 101*.
Screening Cc1cc(C)cc(N2C(=O)CC(Sc3nnnn3-c3ccccc3)C2=O)c1 (centres undefined) returned Peg3 prom inh-1 108*, HIF-2a inh -11, CF NFkB inh 57*, KKLEB tox -17, TWEAK Fn14 block 7, TROY signal inh 6 and CF NFkB inh conf -1.
For Cc1nc(S(=O)(=O)Nc2ccc3c(c2)OCCO3)cn1C the results were Peg3 prom inh-1 -2, HIF-2a inh 5, CF NFkB inh 3, KKLEB tox -12, TWEAK Fn14 block 8 and TROY signal inh 11.
`c1ccc(-c2nnsc2-c2ccccc2)cc1` gave Peg3 prom inh-1 15, HIF-2a inh 9, CF NFkB inh 17, KKLEB tox -12, TWEAK Fn14 block -20 and TROY signal inh 16.
For C=C1CC2(OC1=O)c1ccccc1CCc1ccccc12 the results were Peg3 prom inh-1 97*, HIF-2a inh 90*, CF NFkB inh 89*, KKLEB tox -85*, TWEAK Fn14 block 34, TROY signal inh 51*, Peg3 prom inh-2 97*, HIF-2a inh conf 98* and HIF-1a cs 107*.
`S=C(NN=C(c1ccccc1)c1ccccn1)N(Cc1ccccn1)Cc1ccccn1` gave Peg3 prom inh-1 106*, HIF-2a inh 49*, CF NFkB inh 39, KKLEB tox -22, TWEAK Fn14 block 34, TROY signal inh -4, Peg3 prom inh-2 101*, HIF-2a inh conf 68* and HIF-1a cs 100*.
Screening O=C(CSc1ncnc2c1nnn2Cc1ccccc1F)NCC1CCCO1 (centres undefined) returned Peg3 prom inh-1 13, HIF-2a inh 26, CF NFkB inh 7, KKLEB tox 17, TWEAK Fn14 block 9 and TROY signal inh 14.
